In PubChem BioAssay (NCI) one finds growth inhibition data, which are given here for ten compounds.

Compounds without any hit were thinned out: in the full panel of roughly 79,000, 15% have a hit. Values without a mark were called inactive. Active and inactive are the calls of the source. Cut-off read from the data, not from the text of the source: active = growth inhibition above about 70%; inactive = the rest.

Test [1] is described as follows: NCI Yeast Anticancer Drug Screen. Data for the rad50 strain (AID 155).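 Note: 0% = growth of vehicle-only cultures of the same strain.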 The settings on record: S. cerevisiae rad50 strain growth inhibition, hits give high values. In short, it runs like this:
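Vehicle-treated cultures provide the reference for the growth inhibition reported for compound-exposed, repair-deficient yeast.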

A short description of test [2]: NCI Yeast Anticancer Drug Screen. Data for the mec2-1 strain (AID 157). The settings on record: S. cerevisiae mec2-1 strain, hits give high values. In short, it runs like this: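 Readout is yeast growth inhibition, normalised to vehicle-treated controls, in the mec2-1 strain exposed to compound.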
Test [3] is described as follows: NCI Yeast Anticancer Drug Screen. Data for the sgs1 mgt1 strain (AID 161).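 Note: 0% = growth of cultures given vehicle only.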 The settings on record: S. cerevisiae sgs1 mgt1 strain, hits give high values. In a few lines:
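This yeast growth screen uses a strain with defined DNA-repair lesions; compound-treated growth is compared with vehicle-treated growth.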

A short description of test [4]: NCI Yeast Anticancer Drug Screen. Data for the cln2 rad14 strain (AID 165).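 Note: 0% = growth equal to vehicle treated cultures.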 The settings on record: S. cerevisiae cln2 rad14 strain, hits give high values. In a few lines: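 Relative to vehicle controls, growth inhibition of compound-treated cln2 rad14 yeast was recorded.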
The nature of test [5]: NCI Yeast Anticancer Drug Screen. Data for the bub3 strain (AID 167). The settings on record: S. cerevisiae bub3 mutant strain, hits give high values. In short, it runs like this: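 Mutant yeast screening strain plus compound; vehicle-treated cultures serve as the 0% inhibition reference.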
Test [6] can be described thus: NCI Yeast Anticancer Drug Screen. Data for the mlh1 rad18 strain (AID 175). The settings on record: S. cerevisiae mlh1 rad18 strain growth inhibition, hits give high values. In short, it runs like this: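 Test agents were incubated with a yeast strain of defined genotype (DNA damage repair defect). Inhibition of growth was derived by comparison with vehicle-exposed cultures.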

Where [7] appears, read: at 5.0 µM (retest, dose inferred, filed as 0.5).
Setting [8] is: at 50.0 µM (retest, dose inferred, filed as 5.0).

For `CC(C)(C)CC(C)(C)NCc1cc(Cl)cc(Cc2cc(Cl)ccc2O)c1O`, the growth inhibition in test [1] (setting [7]) is 10%; in test [1] (setting [8]) it was 97% (active); in test [1] (at 50.0 µM), 28.9%; in test [2] (setting [7]) it was 9%; in test [2] (setting [8]), 98% (active); in test [2] (at 50.0 µM), 46%. The growth inhibition is 8% in test [3] (setting [7]); 98% (active) in test [3] (setting [8]); 48.7% in test [3] (at 50.0 µM); -4% in test [4] (setting [7]); 94% (active) in test [4] (setting [8]); 16.8% in test [4] (at 50.0 µM). Further, the growth inhibition in test [5] (setting [7]) was 4%; in test [5] (setting [8]), 98% (active); in test [5] (at 50.0 µM) it was 20.4%; in test [6] (setting [7]), 19%; in test [6] (setting [8]) it was 98% (active); in test [6] (at 50.0 µM), 78.7% (active).
As for `Nc1ccc(C(=O)/C=C/c2ccccn2)cc1`, the growth inhibition in test [1] (setting [7]) is 3%; in test [1] (setting [8]), 45%; in test [1] (at 50.0 µM) it was 8.2%; in test [2] (setting [7]) it was -6%; in test [2] (setting [8]) it was 64%; in test [2] (at 50.0 µM), 31.4%. Further, the growth inhibition in test [3] (setting [7]) was 1%; in test [3] (setting [8]) it was 60%; in test [3] (at 50.0 µM), 17.8%; in test [4] (setting [7]), 9%; in test [4] (setting [8]), 38%; in test [4] (at 50.0 µM), 17.6%. The growth inhibition in test [5] (setting [7]) was -1%; in test [5] (setting [8]) it was 79% (active); in test [5] (at 50.0 µM), 66.8%; in test [6] (setting [7]) it was 6%; in test [6] (setting [8]), 82% (active); in test [6] (at 50.0 µM), 27.9%.
Regarding `CCCCC(CC)C(O)C(=O)O` (stereo not given), the growth inhibition is 2% in test [1] (setting [7]); 30% in test [1] (setting [8]); 46.8% in test [1] (at 50.0 µM); -1% in test [2] (setting [7]); 27% in test [2] (setting [8]); 45.7% in test [2] (at 50.0 µM). In addition, the growth inhibition is 4% in test [3] (setting [7]); 4% in test [3] (setting [8]); 40.4% in test [3] (at 50.0 µM); 6% in test [4] (setting [7]); 32% in test [4] (setting [8]); 26.6% in test [4] (at 50.0 µM). In addition, the growth inhibition is 1% in test [5] (setting [7]); 26% in test [5] (setting [8]); 33.9% in test [5] (at 50.0 µM); -2% in test [6] (setting [7]); 31% in test [6] (setting [8]); 54.4% in test [6] (at 50.0 µM).
Turning to `C[C@]12CC[C@H](O)C[C@@H]1CC[C@@H]1[C@@H]2CC[C@]2(C)[C@@H](c3cc(C(F)(F)F)n[nH]3)CC[C@@H]12`, the growth inhibition in test [1] (setting [7]) is 12%; in test [1] (setting [8]) it was 94% (active); in test [1] (at 50.0 µM), 89.8% (active); in test [2] (setting [7]) it was 3%; in test [2] (setting [8]) it was 86% (active); in test [2] (at 50.0 µM) it was 61.6%. The growth inhibition in test [3] (setting [7]) is 10%; in test [3] (setting [8]) it was 90% (active); in test [3] (at 50.0 µM) it was 63%; in test [4] (setting [7]), 7%; in test [4] (setting [8]) it was 92% (active); in test [4] (at 50.0 µM), 68.9%. Further, the growth inhibition in test [5] (setting [7]) was -3%; in test [5] (setting [8]), 85% (active); in test [5] (at 50.0 µM) it was 84.3% (active); in test [6] (setting [7]), 12%; in test [6] (setting [8]) it was 96% (active); in test [6] (at 50.0 µM), 88.7% (active).
For `C=C(C)COc1ccccc1C(OCC)OCC`, the growth inhibition in test [1] (setting [7]) is 1%; in test [1] (setting [8]) it was 21%; in test [1] (at 50.0 µM), 49.9%; in test [2] (setting [7]), 7%; in test [2] (setting [8]), 19%; in test [2] (at 50.0 µM), 14.9%. Further, the growth inhibition in test [3] (setting [7]) is 3%; in test [3] (setting [8]), 28%; in test [3] (at 50.0 µM), 29.1%; in test [4] (setting [7]), -1%; in test [4] (setting [8]) it was 27%; in test [4] (at 50.0 µM), 13.7%. In addition, the growth inhibition was 0% in test [5] (setting [7]); 20% in test [5] (setting [8]); 31.6% in test [5] (at 50.0 µM); 0% in test [6] (setting [7]); 39% in test [6] (setting [8]); 78.5% (active) in test [6] (at 50.0 µM).
`S=C(Nc1ccccc1)NC1CCCCCCCCC1`: the growth inhibition in test [1] (setting [7]) was -2%; in test [1] (setting [8]) it was 29%; in test [1] (at 50.0 µM) it was 77% (active); in test [2] (setting [7]), -8%; in test [2] (setting [8]), 42%; in test [2] (at 50.0 µM) it was 54.9%. In addition, the growth inhibition in test [3] (setting [7]) was 5%; in test [3] (setting [8]), 53%; in test [3] (at 50.0 µM) it was 90.6% (active); in test [4] (setting [7]) it was -59%; in test [4] (setting [8]) it was 71% (active); in test [4] (at 50.0 µM), 60.7%. Besides, the growth inhibition is -5% in test [5] (setting [7]); 27% in test [5] (setting [8]); 30.8% in test [5] (at 50.0 µM); 0% in test [6] (setting [7]); 44% in test [6] (setting [8]); 88.7% (active) in test [6] (at 50.0 µM).
`OC(CBr)c1c(Br)ccc2ccccc12` (stereo not given): the growth inhibition was 3% in test [1] (setting [7]); 65% in test [1] (setting [8]); 53.6% in test [1] (at 50.0 µM); -6% in test [2] (setting [7]); 82% (active) in test [2] (setting [8]); 5.75% in test [2] (at 50.0 µM). The growth inhibition in test [3] (setting [7]) was 3%; in test [3] (setting [8]), 77% (active); in test [3] (at 50.0 µM) it was 48%; in test [4] (setting [7]), -3%; in test [4] (setting [8]) it was 65%; in test [4] (at 50.0 µM), 32.9%. For the same compound, the growth inhibition was -1% in test [5] (setting [7]); 77% (active) in test [5] (setting [8]); 20.4% in test [5] (at 50.0 µM); 20% in test [6] (setting [7]); 90% (active) in test [6] (setting [8]); 74.7% (active) in test [6] (at 50.0 µM).
Take `O=[N+]([O-])CCc1ccco1`: the growth inhibition in test [1] (setting [7]) was 3%; in test [1] (setting [8]) it was 0%; in test [1] (at 50.0 µM), 74.8% (active); in test [2] (setting [7]) it was 1%; in test [2] (setting [8]), -1%; in test [2] (at 50.0 µM), 73.2% (active). For the same compound, the growth inhibition was 2% in test [3] (setting [7]); 2% in test [3] (setting [8]); 47.4% in test [3] (at 50.0 µM); 3% in test [4] (setting [7]); 0% in test [4] (setting [8]); 56.2% in test [4] (at 50.0 µM). Moreover, the growth inhibition is 4% in test [5] (setting [7]); -4% in test [5] (setting [8]); 95.2% (active) in test [5] (at 50.0 µM); 0% in test [6] (setting [7]); -1% in test [6] (setting [8]); 44.1% in test [6] (at 50.0 µM).
For `S=C(NCc1ccccc1)[S][Sb]([S]C(=S)NCc1ccccc1)[c]1ccccc1`, the growth inhibition is 1% in test [1] (setting [7]); 95% (active) in test [1] (setting [8]); 95.8% (active) in test [1] (at 50.0 µM); 2% in test [2] (setting [7]); 97% (active) in test [2] (setting [8]); 88.4% (active) in test [2] (at 50.0 µM). Moreover, the growth inhibition in test [3] (setting [7]) is -138%; in test [3] (setting [8]), 93% (active); in test [3] (at 50.0 µM), 96% (active); in test [4] (setting [7]) it was -6%; in test [4] (setting [8]) it was 89% (active); in test [4] (at 50.0 µM), 69.8%. Further, the growth inhibition in test [5] (setting [7]) was -11%; in test [5] (setting [8]), 93% (active); in test [5] (at 50.0 µM), 84.5% (active); in test [6] (setting [7]) it was 6%; in test [6] (setting [8]), 87% (active); in test [6] (at 50.0 µM), 97.3% (active).
Take `CCCCCCOC(=O)C(N)Cc1ccc(OC)cc1` (stereo not given): the growth inhibition in test [1] (setting [7]) was 5%; in test [1] (setting [8]), 21%; in test [1] (at 50.0 µM), 39.2%; in test [2] (setting [7]) it was 7%; in test [2] (setting [8]), 29%; in test [2] (at 50.0 µM), 40.5%. Moreover, the growth inhibition is 6% in test [3] (setting [7]); 42% in test [3] (setting [8]); 56.2% in test [3] (at 50.0 µM); 2% in test [4] (setting [7]); 17% in test [4] (setting [8]); 32.4% in test [4] (at 50.0 µM). Further, the growth inhibition in test [5] (setting [7]) was 5%; in test [5] (setting [8]) it was 80% (active); in test [5] (at 50.0 µM) it was 52%; in test [6] (setting [7]) it was -1%; in test [6] (setting [8]), 43%; in test [6] (at 50.0 µM), 48.1%.
